Laboratory results published in ChEMBL document CHEMBL3433997, “St. Jude Leishmania screening dataset” (2016).

What was measured:
Format in all cases: functional
[1] = target: Solute carrier family 2, facilitated glucose transporter member 1 (Homo sapiens) (UniProt P11166); assay: ST_JUDE_LEISH: Cytotoxicity at 2uM final concentration against transgenic Leishmania Mexicana promastigotes LmGLUT1 that are glucose transport deficient and complemented with the human glucose transporter GLUT1. Activity is measured by DNA content using SYBR green in vitro
Sequence of Solute carrier family 2, facilitated glucose transporter member 1 (Homo sapiens) (P11166 whole entry): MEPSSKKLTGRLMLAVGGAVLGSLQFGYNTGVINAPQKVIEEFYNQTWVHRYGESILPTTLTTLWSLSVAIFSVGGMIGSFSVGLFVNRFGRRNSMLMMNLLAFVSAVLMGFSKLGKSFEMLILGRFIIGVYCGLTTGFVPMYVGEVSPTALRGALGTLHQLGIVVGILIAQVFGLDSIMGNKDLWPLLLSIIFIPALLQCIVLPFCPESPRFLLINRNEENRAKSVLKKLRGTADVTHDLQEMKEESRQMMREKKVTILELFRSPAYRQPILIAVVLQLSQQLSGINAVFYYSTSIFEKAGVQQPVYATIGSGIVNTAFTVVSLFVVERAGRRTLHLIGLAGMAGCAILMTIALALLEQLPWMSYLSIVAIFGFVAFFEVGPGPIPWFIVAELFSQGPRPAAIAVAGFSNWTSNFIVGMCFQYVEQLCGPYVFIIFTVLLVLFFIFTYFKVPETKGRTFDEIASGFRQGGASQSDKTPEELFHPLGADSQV

[2] = target: Hexose transporter 1 (Plasmodium falciparum) (UniProt O97467); assay: ST_JUDE_LEISH: Cytotoxicity at 2uM final concentration against transgenic Leishmania Mexicana promastigotes LmPfHT that are glucose transport deficient and complemented with the Plasmodium falciparum hexose transporter. Activity is measured by DNA content using SYBR green in vitro
[3] = target: Glucose transporter (Leishmania mexicana) (UniProt O61059); assay: ST_JUDE_LEISH: Cytotoxicity at 2uM final concentration against transgenic Leishmania Mexicana promastigotes LmGT2 that are glucose transport deficient and complemented with the L. Mexicana glucose transporter 2. Activity is measured by DNA content using SYBR green in vitro

| SMILES | inhibition [1] | inhibition [2] | inhibition [3] |
| --- | --- | --- | --- |
| CCc1c(CCNCCCCCCNCCc2ccc(OC)cc2)ccc(OC)c1OC | 5.63% | 5.5% | 5.8% |
| COc1ccc2nccc(N3CCC(CCNCc4ccc5c(n4)NC(=O)CS5)CC3)c2n1 | 4.06% | 4.8% | 7.97% |
| CCNc1cc(C(=O)N[C@@H](Cc2ccccc2)[C@H](O)CNC2CCC(C)(C)CC2)cc(N2CCCCS2(=O)=O)c1 | 3.16% | 1.73% | 1.22% |
| CC(=O)N1c2ccccc2C(C)=CC1(C)C | -0.17% | -0.45% | -1.02% |
| CCCC1N=C(N)N=C(N)N1c1ccc(C)c(C)c1 (configuration not stated) | -0.66% | -2.19% | -2.79% |
| CC(C)COc1ccc(Cl)cc1Cc1nc(-c2nc3ccc(N4CCN(C)CC4)nc3[nH]2)cs1 | -3.46% | 1.5% | 3.9% |
| c1ccc2c3c([nH]c2c1)C(c1ccc2c(c1)CCO2)N(c1ncnc(N2CCN(CCCN4CCOCC4)CC2)n1)CC3 (configuration not stated) | 8.79% | 3.13% | 1.89% |
| Cc1nc(-c2ccc(-c3ccc(NC(=O)c4coc5ccc(N6CC(C)N(C)C(C)C6)cc45)cc3)c(C)c2)no1 (configuration not stated) | -0.52% | 0.17% | 3.28% |
| CC(C)c1cc2c(ccc3nc(N)nc(N)c32)[nH]1 | 9.81% | 31% | 8.49% |
| COc1ccc(-c2c(-c3ccc(OCc4ccccc4)cc3O)n[nH]c2C(F)(F)F)cc1 | 3.36% | 1.26% | 1.92% |
| O=C(N1CCN(c2ccc(C(F)(F)F)cc2[N+](=O)[O-])CC1)C(Cl)(Cl)Cl | 3.26% | 3.64% | 1.86% |
| Cc1nc(N)nc(N)c1OCc1ccc(Cl)c(Cl)c1 | 0.66% | 1.73% | 2.48% |
| CCn1cc(C=C2Oc3c(ccc(O)c3CN3CCCCC3C)C2=O)c2ccccc21 (configuration not stated) | 4.31% | 5.13% | 3.81% |
| COc1ccc(S(=O)(=O)NC2CCN(c3ccnc4cc(Cl)ccc34)C2)cc1 (configuration not stated) | 4.03% | 1.1% | 0.63% |
| COc1cc(OCCCCCCON2C(=N)N=C(N)NC2(C)C)cc(OC)c1OC | 7.66% | 8.02% | 6.93% |
| COc1ccc(Nc2nccc(NCCNC(=O)Nc3ccccc3F)n2)cc1 | 2.23% | 3.75% | -0.4% |
| CN1CCN(c2nsc3ccc(-c4ccc(NC(=O)Nc5ccccc5)cc4)cc23)CC1 | 2.28% | 0.56% | 0.99% |
| O=C(NCCCCN1CCC(c2cccc3ccccc23)CC1)c1ccc(NC(=O)c2ccc(Cl)cc2)cc1 | 1.07% | 0.25% | 0.68% |
| CC(=O)c1ccc(NC(=O)C2c3ccccc3C(=O)N(CC(C)C)C2c2cccs2)cc1 (configuration not stated) | -0.43% | 0.9% | 0.34% |
| COc1ccc2nc3cc(Cl)ccc3c(Nc3ccc(O)c(CN4CC5CCC(CC5)C4)c3)c2c1 | 4.99% | 4.24% | 3.82% |
| NCc1cccc(-c2cccc(CNC3CCN(Cc4ccccc4)CC3)c2)c1 | 6.06% | 5.41% | -0.37% |
| O=C(Cc1ccc(F)cc1)NC1CCN(c2ccnc3cc(Cl)ccc23)C1 (configuration not stated) | 0.69% | 1.78% | 2.41% |
| CO/C(=C\C=C/c1cc2cc(Cl)c(Cl)cc2[nH]1)C(=O)NC1CC(C)(C)N(C)C(C)(C)C1 | 7.24% | 5.6% | 5.19% |
| Cc1nc(-c2ccc(-c3ccc(NC(=O)Nc4ccc(I)c(OCCN(C)C)c4)cc3)c(C)c2)no1 | 7% | 5.44% | 3.02% |
